# Source: PubChem BioAssay (National Center for Advancing Translational Sciences (NCATS))
# TRPML1 agonist = qHTS for Agonists of the Human Mucolipin Transient Receptor Potential 1 (TRPML1); Mucolipin-1 (Homo sapiens), Q9GZU1; TRPML1-expressing cells, Ca2+ dye fluorescence, FDSS; activation, % (concentration not given with the values); 0.12% of 410,000 active; AID 624414, 2012; in the data active = activation above about 50%; inconclusive = mostly about 30% to 49%; note: 0% is about no effect
# Target sequence (Q9GZU1 whole entry, looked up): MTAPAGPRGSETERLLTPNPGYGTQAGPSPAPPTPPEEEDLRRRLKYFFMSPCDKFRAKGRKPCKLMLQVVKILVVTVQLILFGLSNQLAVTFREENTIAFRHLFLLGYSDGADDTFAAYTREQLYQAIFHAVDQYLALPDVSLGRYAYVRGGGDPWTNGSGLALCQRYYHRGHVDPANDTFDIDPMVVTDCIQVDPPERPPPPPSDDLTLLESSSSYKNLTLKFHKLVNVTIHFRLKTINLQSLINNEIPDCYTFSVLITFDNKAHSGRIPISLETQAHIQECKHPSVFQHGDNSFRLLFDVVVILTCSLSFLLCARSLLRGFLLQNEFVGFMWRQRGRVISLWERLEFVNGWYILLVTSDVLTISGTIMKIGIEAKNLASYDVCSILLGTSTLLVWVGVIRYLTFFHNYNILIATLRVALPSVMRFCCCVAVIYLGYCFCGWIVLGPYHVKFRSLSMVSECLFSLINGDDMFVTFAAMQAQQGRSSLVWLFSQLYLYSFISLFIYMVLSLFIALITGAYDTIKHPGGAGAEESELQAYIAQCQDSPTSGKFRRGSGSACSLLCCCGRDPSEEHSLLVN
#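 Agonist activity was taken from a 110 s kinetic Ca2+ dye read on the FDSS after pinning compounds onto TRPML1-DL cells. The cells were seeded at 1,500/well with Tet inducer, incubated about 16 h, then dye-loaded at room temperature.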
# KCNH2 3.1 block = qHTS for Inhibitors of KCHN2 3.1: Mutant qHTS. Potassium voltage-gated channel subfamily H member 2, brain isoform KCNH2 3.1 (human). U2OS KCNH2 3.1, thallium flux FluxOr; stronger effect = lower value. activity change, % (tested at about 1.8 µM). 0.95% of 340,000 active;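 active = maximum activity change below -70%; inconclusive = maximum activity change from -70% to -50%; inactive = maximum activity change above -50%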;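 note: thallium influx rate constant from kinetic fluorescence after stimulation buffer; % is set by controls: 0 for no effect and ±100 for the full control effect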
#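 Virally transduced U2OS (3.1 isoform, 4 h infection in dark at RT) → overnight 37 C → FluxOr + Red40 in HBSS/HEPES, 45 min → stimulation buffer, 2 min kinetic read → rate constant vs DMSO controls.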
# TSG101-PTAP inh = qHTS Assay for Iinhibitors of HIV-1 Budding by Blocking the Interaction of PTAP/TSG101; Tumor susceptibility gene 101 protein (Homo sapiens), Q99816; Potency, µM (series often up to 115 µM), inactives show at the top dose activity change, negative = inhibition, most hits filed as inhibitors; 340,000 tested, under 10 active; Fluorescence polarization, FITC-PTAP peptide / Tsg101 binding; AID 493005, 2010; active = well fitted inhibition curve with a large enough effect in the main read-out, with a control signal flat, not every such curve was filed as active; inconclusive = small, poorly fitted or top-dose-only effect, or effect the other way, or a change in a side signal; inactive = no such curve, though single readings can be large or run the other way; note: potency is the fitted concentration of half-maximal effect; % of control where 0% means no effect
#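 Compounds were pin-transferred onto Tsg101 binding domain (10 uM final) in HEPES pH 7.5 buffer, then FITC-PTAP peptide was added at 50 nM final. After 20 min at RT, polarization reported peptide displacement across a qHTS concentration series.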
# GRP78 ERSR act = qHTS for Inducers of the Endoplasmic Reticulum Stress Response (ERSR) in Human Glioma: qHTS; 0.02% of 420,000 active; AID 602332, 2012; Potency, µM, without a hit: top-dose activation, most hits filed as activators; U87-MG GRP78 promoter luciferase reporter, 16 h; active = well fitted activation curve with a large enough effect; inconclusive = small, poorly fitted or top-dose-only effect; inactive = no such curve, though single readings can be large or run the other way; note: potency is the fitted concentration of half-maximal effect; series mostly up to about 76 µM; % of control where 0% means no effect; nearly all actives have a fitted effect of over 35% in size
#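 Stably transfected U87-MG glioma cells carrying a GRP78-based luciferase sensor; 16 h compound incubation. Luminescence end-point read 10 min after Bright-Glo addition at room temperature.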
# KCNH2 WT inh = qHTS for Inhibitors of KCHN2 3.1: Wildtype qHTS | Voltage-gated inwardly rectifying potassium channel KCNH2 (Homo sapiens), Q12809 | U2OS, BacMam KCNH2, thallium flux FluxOr; stronger effect = lower value | activity change, % at 1.84 µM | 0.37% of 340,000 active | AID 720551, 2013;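 active = maximum activity change below -70%; inconclusive = maximum activity change between -70% and -50%; inactive = maximum activity change above -50%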; note: % is set by controls: 0 for no effect and ±100 for the full control effect
#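 U2OS cells transduced with wild-type KCNH2 virus are loaded with FluxOr dye for 45 min, and thallium flux is measured in kinetic reads before and after stimulation buffer. Rate constants are normalized to DMSO controls.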
# TRPML1 blocker = qHTS for Inhibitors of the Human Mucolipin Transient Receptor Potential 1 (TRPML1). 0.02% of 390,000 active. activity change, negative = inhibition, % (no concentration beside the values). TRPML1-inducible cells, Ca2+ dye fluorescence, FDSS; stronger effect = lower value; inhibition of EC80 agonist-evoked calcium signal. Mucolipin-1 (Homo sapiens), Q9GZU1; in the data active = activity change below about -50%; inconclusive = between about -30% and that limit;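 note: stimulus is agonist 54-4 at its EC80 concentration; % is set by controls: 0 for no effect and ±100 for the full control effect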
#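 Calcium fluorescence in TRPML1-DL cells induced overnight with Tet: a 110 s read after compound pin addition, then a 110 s antagonist read after challenge with 54-4 at 4 uM final (EC80).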
# Numbers without * were called inactive; ? = inconclusive; · = no result given. A selection: hits, their analogues and other compounds. The true share with any hit is near 1%.
SMILES,TRPML1 agonist,KCNH2 3.1 block,TSG101-PTAP inh,GRP78 ERSR act,KCNH2 WT inh,TRPML1 blocker
CCOC(=O)c1ccc(NC(=S)N(CCN2CCCCCC2)Cc2ccco2)cc1,2,-90*,-9%,0%,15,-2
C[N+]1(CC(=O)c2cccc([N+](=O)[O-])c2)CCOCC1,0,·,·,-3%,·,·
O=C(/C=C/c1ccc(F)cc1)NCC1Cc2cccc(-c3ncccn3)c2O1 (stereo not drawn),·,·,·,-3%,·,·
OC1(c2ccc3c(c2)CN(Cc2ccccn2)CCO3)CCN(c2ccccc2F)CC1,·,·,·,-3%,·,·
O=C(NCC1Cc2cccc(-c3nccs3)c2O1)c1ccnc(Cl)c1 (stereo not drawn),·,·,·,-1%,·,·
CN1CCN(c2ccc(NC(=S)NC(=O)c3cccc4ccccc34)cc2)CC1,0,-79*,-7%,-1%,17,7
CC1=NN(c2ccc([N+](=O)[O-])cc2)C(=O)/C1=C\N(C)C,1,17,2%,1%,20,6
COc1ccc(CN(C)[C@H]2C[C@H]3c4[nH]c5ccccc5c4CCN3C[C@H]2[C@H](C)O)cc1,0,-81*,·,0%,-48,0
Cc1ccn2c(Cc3ccccc3)c(-c3ccc(Br)cc3)nc2c1,2,-74*,·,1%,-18,63
Cc1ccc(C(=O)Nc2cccc(-c3nc(CNC(=O)c4ccc(F)cc4Cl)c(C)o3)c2)s1,·,·,·,-4%,·,·
O=C(Nc1nc2ccccc2[nH]1)c1ccc(F)cc1,1,-97*,-9%,-10%,5,-3
CCOc1ccc(CN2CCN(CCCc3ccccc3)CC2CCO)cc1 (stereo not drawn),1,-8,-19%,0%,-82*,-3
Cc1ccc(-n2cc(CNCCCn3cccn3)c(-c3cccc(C)c3)n2)cc1,3,-81*,-2%,-10%,?,47
Cc1cc(N2CCOCC2)nc2ccc(NC(=O)C3CCC(C)CC3)cc12 (stereo not drawn),0,-107*,-1%,-3%,-14,6
CCCCC/C=C/C/C=C/CCCCCCCC(=O)NC(C)c1ccccc1 (stereo not drawn),·,·,·,-3%,·,·
CC(C)Oc1ccc(C(=O)NCC2Cc3cc(F)cc(-c4cnccn4)c3O2)cc1 (stereo not drawn),·,·,·,2%,·,·
CCN(Cc1ccncc1)Cc1ccc2c(c1)CN(C(=O)c1ccccc1)CCO2,·,·,·,-6%,·,·
CC(=O)NCC1CCCN(C(=O)c2oc3c(F)cccc3c2C)C1 (stereo not drawn),0,-126*,-9%,0%,-16,-8
Cc1cccc(NC(=S)Nc2cccc(C)n2)n1,2,-147*,-6%,2%,13,10
Cc1ccc(N(c2ncnc(N)c2[N+](=O)[O-])C2CCCCC2)cc1,0,-86*,-1%,-4%,14,14
O=C(Nc1cccc(-c2csc(Nc3cccc(C(F)(F)F)c3)n2)c1)c1ccccc1,-1,-8,0%,-7%,-6,29
Cc1ccc(C(=O)NCCc2nnc3n2CCN(Cc2ccc4ccccc4c2)CC3)c(C)c1,·,·,·,2%,·,·
O=C1C=C(CO)OCC1=O,·,·,·,-4%,·,·
CC1CCc2c(sc3ncn4c(SCC(=O)NCc5ccco5)nnc4c23)C1 (stereo not drawn),0,-5,-3%,-2%,5,-9
O=C1OC2C(O)C(O)OC2C1O (stereo not drawn),·,·,·,-5%,·,·
SMILES,TRPML1 agonist,KCNH2 3.1 block,TSG101-PTAP inh,GRP78 ERSR act,KCNH2 WT inh,TRPML1 blocker
COc1ccc(CN2CCC(n3cc(C(=O)N4CCCC4)nn3)CC2)c(OC)c1C,·,·,·,0%,·,·
CCC1Nc2ncnc(N3CCN(c4ccccc4)CC3)c2N(Cc2ccc(Br)cc2)C1=O (stereo not drawn),0,-88*,2%,0%,6,14
COc1ccccc1C1CN(CCNC(=O)c2cscn2)Cc2ccccc2O1 (stereo not drawn),·,·,·,1%,·,·
COc1cccc(CN2C(=O)NC(C)(C3CCN(Cc4cc(Cl)ccc4O)CC3)C2=O)c1OC (stereo not drawn),·,·,·,-4%,·,·
CN1CCN(c2ccc(NC(=O)c3ccccc3Br)cc2)CC1,0,0,-2%,7%,-7,51
COc1cccc(N2CCN(c3ncnc4c3c(-c3ccccc3)cn4-c3cccc(C(F)(F)F)c3)CC2)c1,53*,·,·,-3%,·,-18
Cc1cc(C)nc(/N=C(\N)Nc2cccc(OCc3ccccc3)c2)n1,?,?,-2%,-1%,2,19
Cc1cccc(C)c1Nc1nnc(SCc2cn3cccc(C)c3n2)s1,0,-179*,-6%,-7%,·,0
Cc1cc(C)nc(NS(=O)(=O)c2ccc(NS(=O)(=O)c3ccccc3)cc2)n1,0,12,-3%,-1%,-4,42
COc1cc(/C=N/NC(=O)CCN2CCN(C(c3ccccc3)c3ccccc3)CC2)ccc1O,0,-106*,0%,-4%,-43,4
Cc1oc(-c2ccccc2NS(C)(=O)=O)nc1CN(C)Cc1ccc(Cl)cc1,·,·,·,-6%,·,·
CCOc1ccc(CN2CCN(C3CCC3)CC2CCO)cc1 (stereo not drawn),0,-18,-6%,-3%,17,2
Cc1ccccc1C(=O)Nc1ccnn1C1CCN(C(C)Cc2ccccc2F)CC1 (stereo not drawn),0,-76*,-6%,2%,2,8
CC(=O)CN1Cc2ccccc2/C1=N\C(=O)Nc1ccccc1,1,-78*,-1%,3%,0,-11
CC(=O)c1ccc(Nc2nc(-c3cccnc3)cs2)cc1,0,0,-2%,2%,-81*,-17
Cc1csc2nc(NC(=O)c3ccccc3)sc(=O)c12,0,-79*,1%,1%,-2,58
